MBNL1-CUG inh: qHTS Assay for Inhibitors of MBNL1-poly(CUG) RNA binding. Potency, µM (series often up to 57.5 µM), for inactives: top-dose activity change, negative = inhibition, actives largely listed as inhibitors. Muscleblind-like protein 1 (Homo sapiens), Q9NR56. TR-FRET MBNL1-His/biotin-(CUG)12 binding, 665/545 ratio. AID 2675, 2010. 0.036% of 280,000 active; active = well fitted inhibition curve with a large enough effect in the signal ratio, with a control signal flat, not every such curve was filed as active; inconclusive = small, poorly fitted or top-dose-only effect, or effect the other way, or a change in a side signal; inactive = no such curve, though single readings can be large or run the other way; the % refers to the signal ratio; note: potency is the fitted concentration of half-maximal effect
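His-tagged MBNL1 binding to biotinylated (CUG)12 RNA was measured by TR-FRET using terbium anti-His antibody (0.055 ng/ul final) and streptavidin-XL665 (5 nM final). Compounds were titrated 92 nM to 58 uM; 60 min at room temperature.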
Six1-Eya2 blk: qHTS Assay for Inhibitors of the Six1/Eya2 Interaction; Homeobox protein SIX1 (Homo sapiens) + Protein phosphatase EYA2 (Homo sapiens), …; AlphaScreen GST-Six1/His-Eya2 binding, biochemical; active compounds read low; activity change, % (no concentration beside the values); 0.56% of 360,000 active
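Six1/Eya2 binding was read as AlphaScreen signal after compounds were pinned into GST-Six1 plus His-tagged Eya2 (5X stock 250/500 nM) in pH 8.0 Tris/NaCl/TCEP buffer, beads added, then incubated 1 h, 37 C, dark.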
CtBP-E1A blk: qHTS Assay for Inhibitors of the CtBP/E1A Interaction. CtBP / adenovirus E1A interaction (AlphaScreen). AlphaScreen GST-E1A/His-CtBP binding, 1536-well; active compounds read low. activity change, % (concentration not given with the values). 0.49% of 340,000 active
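Homogeneous bead-based format: GST-tagged E1A captured on glutathione donor beads, His-tagged CtBP on nickel acceptor beads; compounds precede bead addition by 2 h at 37 °C.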
PKM2 activator: qHTS Assay for Activators of Human Muscle isoform 2 Pyruvate Kinase | Pyruvate kinase PKM (Homo sapiens), P14618 | purified PKM2, Kinase-Glo ATP luminescence, activation; response scale: 0% is enzyme alone, no compound | Potency, µM (titrated, usually from 57.5 µM), without a hit: top-dose activation, usual class: activators | 0.34% of 260,000 active | AID 1631, 2009; active = well fitted activation curve with a large enough effect; inconclusive = small, poorly fitted or top-dose-only effect; inactive = no such curve, though single readings can be large or run the other way; note: potency is the fitted concentration of half-maximal effect; nearly all actives have a fitted effect of over 55% in size
Target sequence (P14618 whole entry, looked up, canonical isoform): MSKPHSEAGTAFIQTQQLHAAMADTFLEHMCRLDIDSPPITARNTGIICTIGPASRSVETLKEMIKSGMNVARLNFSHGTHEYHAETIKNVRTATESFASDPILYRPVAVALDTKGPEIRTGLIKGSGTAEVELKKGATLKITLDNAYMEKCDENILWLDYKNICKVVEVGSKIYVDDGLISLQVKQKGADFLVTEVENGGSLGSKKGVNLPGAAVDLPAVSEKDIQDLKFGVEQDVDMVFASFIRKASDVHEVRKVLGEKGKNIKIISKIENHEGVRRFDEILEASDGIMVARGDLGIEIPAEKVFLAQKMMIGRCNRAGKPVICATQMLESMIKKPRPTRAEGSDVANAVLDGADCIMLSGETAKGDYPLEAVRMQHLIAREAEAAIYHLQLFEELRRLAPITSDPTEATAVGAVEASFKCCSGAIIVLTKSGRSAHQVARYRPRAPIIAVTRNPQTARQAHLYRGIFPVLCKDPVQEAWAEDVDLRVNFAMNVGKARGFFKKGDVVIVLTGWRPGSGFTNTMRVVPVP
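ATP formation by purified human PK-M2, quantified via coupled luciferase luminescence after 1 h at room temperature with 0.1 mM ADP and 0.5 mM PEP final.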
Starred values were filed as active, the others as inactive; ? = inconclusive; nt = not tested or not shown; [ ] = remark or other dose. Hits are enriched below; roughly 0.93% of the tested compounds scored in any of these assays. Cut-off read from the data, not from the text of the source, unless noted: active = activity change below about -65%; inconclusive = mostly about -30% to -63%; inactive = weaker than that. % is set by controls: 0 for no effect and ±100 for the full control effect.

SMILES	MBNL1-CUG inh	Six1-Eya2 blk	CtBP-E1A blk	PKM2 activator
O=Nc1ccc(NO)c2ccccc12	nt	-2	-17	nt
COc1cc2c(cc1OC)-c1cc(Nc3ccc(F)cc3)nc(=O)n1CC2	-4%	?	nt	nt
COc1cc2c(cc1OC)C1O[C@](CCCCN3C(=O)c4ccccc4C3=O)(C2)OC2=C1C(=O)c1ccccc1C2=O	10%[11.5 µM]	nt	nt	1%[11.5 µM]
Cn1c(=O)c(=O)n(C)c2cc(S(=O)(=O)N3CCc4ccccc43)ccc21	-2%	1	8	2µM*
CCOC(=O)c1c(-c2ccc(C)o2)csc1NC(=O)CSc1nncs1	17%	-8	-2	8.9µM*
CCc1c2c(nc3cccc(C(C)C)c13)-c1cccc(=O)n1C2	nt	nt	nt	7%
O=C(O)c1ccc(NC2=C/C(=N/S(=O)(=O)c3ccccc3)c3ccccc3C2=O)cc1	?	?	?	-14%
COC(=O)c1cc(C)nc2c1C(=O)C(=O)C=C2N1CCOCC1	?	-67*	-68*	-17%
Cc1cccc(NC(=O)COC(=O)c2cccc3c2C(=O)c2ccccc2C3=O)c1C	?	-65*	-6	-2%
CC1(C)OC2OC(C(=O)N/N=C/c3cc(Br)ccc3O)C3OC(C)(C)OC3C2O1 (configuration not stated)	14%	-82*	-90*	0%
CCOC(=O)[C@]12CCC=C1N(Cc1ccco1)C(=O)[C@H](CC(=O)N1CCN(C(=O)c3ccco3)CC1)C2	nt	-1	1	nt
CCCCc1nc2c(c3c1C[C@H](C)OC3)CN(C(=O)c1cc(I)ccc1F)CC2	nt	nt	nt	2%[11.5 µM]
CCOC(=O)C1(C)CCN1C(=O)c1cccc(Cl)c1 (configuration not stated)	nt	3	5	nt
C=CCN1c2ccccc2[C@]23C[C@@H](C(=O)OC)N(S(=O)(=O)c4ccc(Br)cc4)C2=NC(C(=O)OC)=C(C(=O)OC)[C@H]13	nt	nt	nt	-6%[11.5 µM]
Cc1sc2nc(CN3CCN(c4ccc(O)cc4)CC3)[nH]c(=O)c2c1C	-13%	-16	1	1.3µM*
COc1cccc(C(C(=O)NC2CCCC2)N2CCN(c3ncccc3C#N)CC2)c1OC (configuration not stated)	nt	-1	5	nt
COc1ccccc1COC(=O)N/C=C/c1ccco1	-3%	-6	0	18µM*
O=C(Oc1c(CN2CCOCC2)cc(Cl)c2cccnc12)c1ccccc1F	nt	-91*	-91*	0%
Cn1c(=O)n(C)c2cc(CNC(=O)[C@H]3O[C@@H](n4ccc(=O)[nH]c4=O)[C@H](O)[C@@H]3O)ccc21	nt	8	-15	nt
Cc1sc2ncnc(N/N=C/c3ccccc3O)c2c1C	nt	-86*	-88*	-1%
Cc1nc(Cl)cc(N/N=C/c2ccc(O)cc2O)n1	14%	-67*	-81*	0%
NC(=S)N=Nc1c(O)[nH]c2cc(F)c(F)cc12	?	-65*	-71*	4%
CCC(C)(C)n1nnnc1C(c1cc2cc(C)cc(C)c2[nH]c1=O)N1CCN(C(=O)c2ccco2)CC1 (configuration not stated)	1%	5	10	14µM*
O=C(c1ccncc1)N1N=C(c2ccc(Br)cc2)CC1c1ccccc1O (configuration not stated)	-1%	-18	-8	7.9µM*
O=S1(=O)N=C(N(CCO)/N=C/C=C/c2ccccc2)c2ccccc21	nt	-85*	-89*	12%
SMILES	MBNL1-CUG inh	Six1-Eya2 blk	CtBP-E1A blk	PKM2 activator
Cc1cc(C)c2nc(SCC(=O)Nc3cc(C)on3)c(C)cc2c1	0%	4	-1	nt
CCCn1cnnc1CNC(=O)[C@H]1O[C@@H](n2ccc(=O)[nH]c2=O)[C@H](O)[C@@H]1O	nt	-11	-8	nt
O=C(Cn1cnc([N+](=O)[O-])n1)N/N=C/c1ccc(O)cc1O	?	-92*	-96*	-1%
Cc1ccc(SC2=C(N(C)C)C(=O)c3ccccc3C2=O)cc1	nt	-84*	-86*	nt
COC(=O)[C@@]1(Cc2ccc(F)cc2)[C@H]2c3cc(C(=O)N(C)C)n(Cc4ccccc4)c3C[C@H]2CN1C(=O)c1ccccc1	11%	-10	-5	1%
O=[N+]([O-])c1cc(Br)c(O)c(/C=N/Nc2nnnn2-c2cccc3ccccc23)c1	3%	?	-70*	-2%
CN(C)c1ccc(CNC(=O)C2Cc3c(-c4ccccc4Oc4ccccc4)ccnc3O2)cc1 (configuration not stated)	nt	-66*	?	nt
O=C(NCC[C@@H]1CC[C@@H](NC(=O)c2cnccn2)[C@@H](CO)O1)c1ccc2c(c1)OCO2	nt	-7	4	nt
Cc1ccc(-c2csc3nc4c5ccccc5c(NCCCN(C)C)nn4c(=O)c23)cc1	2%	-67*	?	-2%
CC(O)(c1cccc(F)c1)c1nc(-c2cc(F)cc(F)c2)cs1 (configuration not stated)	nt	11	12	nt
COc1ccc(/C=N/NC(=O)C(=O)Nc2ccccn2)cc1OC	5%	1	0	-1%
c1ccc(-c2nc(NCc3ccco3)c3ccccc3n2)nc1	25%	-81*	-81*	1%
COC(=O)CCN(C1CCCCC1)S(=O)(=O)c1ccc(S(=O)(=O)N2CCCCC2)cc1	-13%	21	43	28µM*
COc1ccccc1S(=O)(=O)Nc1ccc(-c2nnc3n2CCCCC3)cc1	1%	0	2	20µM*
Cc1ccc2[nH]c(=O)c(C(c3nnnn3C(C)(C)C)N3CCN(C(=O)c4ccco4)CC3)cc2c1 (configuration not stated)	1%	6	7	25µM*
COCCn1c(-c2ccccc2)cnc1N	4%	-88*	?	4%
Clc1ccc(-c2nc3c4ccccc4ccn3c2Cc2ccsc2)cc1	nt	0	-2	nt
CCOC(=O)C1(C)CCN1C(=O)c1ccc2c(c1)CCO2 (configuration not stated)	nt	27	35	nt
Cc1cccc(C)c1Nc1c(-c2ccccn2)nc2ccccn12	nt	-84*	nt	0%
CC1OC1c1ccc(-c2ccc(C3OC3C)cc2)cc1 (configuration not stated)	nt	-15	-86*	nt
CC1C(=O)N(Cc2cn(Cc3ccco3)nn2)CCS(=O)(=O)N1Cc1ccc(-c2cccc(N(C)C)c2)cc1 (configuration not stated)	nt	-30	-11	nt
O=C(CN1CCOCC1)N/N=C/c1c(O)ccc2ccccc12	?	-95*	-93*	-9%
COc1ccc(-c2cc(C)no2)cc1S(=O)(=O)N(C)c1cccc(C)c1	-3%	0	-4	nt
OB(O)c1csc2ccccc12	nt	nt	nt	-1%
COc1ccc([C@H]2CN(c3ccc(OC)cc3)C(=O)[C@@H]2CC(=O)Nc2ccccc2)cc1	nt	-26	-16	nt
